# Activity calls are given as the source filed them.
# Key:
# [1] = small molecules captured by biotinylated probe aFSTL3 – biochemical, small-molecule microarray, fluorescence 635/667, stem cell growth factor project, primary screen (AID 1064); settings: higher = more signal;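 further: measures binding of the biotinylated anti-FSTL3 antibody to printed compounds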
# [2] = binders from COS7 lysate, DM2A8 probe, primary screen, torsin A project, cell lysate, small-molecule microarray, fluorescence 635/667 (AID 1065); settings: higher = more signal, COS7 lysate expressing mutant human TOR1A
# [3] = small molecules captured by biotinylated probe aFGF2 – biochemical, small-molecule microarray, fluorescence 635/667, stem cell growth factor project, primary screen (AID 1067); settings: higher = more signal;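 further: measures binding of biotinylated aFGF2 protein to printed compounds on slides; z-score merges feature fluorescence and signal-to-noise across triplicate slides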
# [4] = small molecules captured by biotinylated probe aFGF10 – biochemical, small-molecule microarray, fluorescence 635/667, stem cell growth factor project, primary screen (AID 1071); settings: higher = more signal;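 further: score merges 667 nm spot intensity and signal to noise from triplicate slides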
# [5] = target: Neurogenic locus notch homolog protein 2 (Homo sapiens) (UniProt Q04721); assay: small molecules binding Notch2 protein – biochemical, small-molecule microarray, 635 nm fluorescence, stem cell growth factors, primary screen (AID 1073); settings: higher = more signal
# [6] = target: Pro-neuregulin-1, membrane-bound isoform (Homo sapiens) (UniProt Q02297); assay: small molecules binding neuregulin-1 protein – biochemical, small-molecule microarray, fluorescence 635/667, psychiatric disease protein project, primary screen (AID 1075); settings: NRG1 binding, 635 nm fluorescence, higher = more signal;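 further: score combines 667 nm spot fluorescence with signal to noise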
# [7] = system: Neuregulin-1 EGF-like domain; assay: small molecules binding NRG1 EGF domain – biochemical, small-molecule microarray, 635 nm fluorescence, primary screen (AID 1081); settings: higher = more signal;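 further: binding of the protein to compounds printed on small-molecule microarray slides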
# [8] = FRG1 expression reporter modulators in myotubes – cell-based, C2C12 myotubes, firefly/Renilla luciferase, luminescence, FRG1 inhibition for FSHD, primary screen (AID 1084); settings: FRG1 promoter luciferase, higher = more signal, called active from +8 up or from −8 down
# [9] = small molecules captured by biotinylated probe aFST – biochemical, small-molecule microarray, fluorescence 635/667, stem cell growth factor project, primary screen (AID 1086); settings: higher = more signal;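 further: score merges 667 nm fluorescence with signal-to-noise of each printed compound spot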
# [10] = binders of probe aHhip on microarray, primary screen, stem cell growth factor project, biochemical, small-molecule microarray, fluorescence 635/667 (AID 1087); settings: higher = more signal;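 further: score merges spot fluorescence at 667nm with spot signal to noise ratio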
# [11] = system: PRMT1 (protein arginine N-methyltransferase 1); assay: small molecules binding arginine methyltransferase PRMT1 – biochemical, small-molecule microarray, 635 nm fluorescence, primary screen (AID 1088); settings: higher = more signal;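 further: binding of Prmt1 protein to compounds spotted on small-molecule microarray slides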
# [12] = growth effects on S. cerevisiae YJM789 – YJM789 clinical isolate, OD600, 24 h, basal, primary screen (AID 1089); settings: higher = more signal, called active from +8 up or from −8 down;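 further: growth of clinical yeast isolate S. cerevisiae YJM 789 seeded 1000 cells per well; test concentration not given here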
# [13] = S. pombe growth modifiers, basal conditions – strain 972, OD600, 24 h, no modulator, primary screen (AID 1090);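 further: basal condition with compound alone and no growth modifier present; test concentration not given here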; settings: S. pombe 972 growth, higher = more signal, called active from +8 up or from −8 down
# [14] = budding yeast growth modifiers under rapamycin – strain BY4716, OD600, 96 h, primary screen (AID 1091); further: test concentration not given here; settings: S. cerevisiae BY4716 + rapamycin, higher = more signal, called active from +8 up or from −8 down
# [15] = target: Torsin-1A-interacting protein 2 (Homo sapiens) (UniProt Q8NFQ8); assay: small molecules binding lysate-expressed LULL1 – cell lysate, human LULL1 lysate, 635/667 nm fluorescence, primary screen (AID 1092); settings: small-molecule microarray, hLULL1 lysate binding, 635 nm fluorescence; higher = more signal;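 further: probe is lysate of COS7 cells overexpressing human LULL1; score merges per-feature 667 nm fluorescence with signal-to-noise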
# [16] = optical density change of DRC41 E. coli – strain DRC41, OD650, 24 h, E. coli filamentation project, primary screen (AID 1093);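 further: MC1000 strain lacking acrAB efflux and sulA so SOS filamentation is blocked; test concentration not given here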; settings: E. coli DRC41 growth, higher = more signal, called active from +8 up or from −8 down
# [17] = probe aLefty2 binding to arrayed compounds – biochemical, biotinylated probe, 635/667 nm fluorescence, primary screen (AID 1094); settings: small-molecule microarray, higher = more signal;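 further: score merges spot fluorescence near 667 nm with spot signal-to-noise ratio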
# [18] = system: Noggin (protein binding on small-molecule microarray); assay: small molecules binding Noggin protein – biochemical, 635/667 nm fluorescence, primary screen (AID 1095); settings: 635 nm fluorescence, higher = more signal;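 further: score merges 667 nm feature fluorescence with signal to noise over triplicate slides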
# [19] = target: Neurogenic locus notch homolog protein 3 (Homo sapiens) (UniProt Q9UM47); assay: small molecules binding NOTCH3 protein – biochemical, 635/667 nm fluorescence, primary screen (AID 1096); settings: small-molecule microarray, 635 nm fluorescence, higher = more signal
# [20] = probe aEGFR binding to arrayed compounds – biochemical, biotinylated probe, 635/667 nm fluorescence, primary screen (AID 1097); settings: small-molecule microarray, higher = more signal;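 further: probe is a biotinylated anti-EGFR antibody binding compounds printed on slides; score combines fluorescence near 667 nm and signal to noise of each spot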
# Pro-neuregulin-1, membrane-bound isoform (Homo sapiens), sequence (Q02297 whole entry, looked up, the tested form may be a part, canonical isoform): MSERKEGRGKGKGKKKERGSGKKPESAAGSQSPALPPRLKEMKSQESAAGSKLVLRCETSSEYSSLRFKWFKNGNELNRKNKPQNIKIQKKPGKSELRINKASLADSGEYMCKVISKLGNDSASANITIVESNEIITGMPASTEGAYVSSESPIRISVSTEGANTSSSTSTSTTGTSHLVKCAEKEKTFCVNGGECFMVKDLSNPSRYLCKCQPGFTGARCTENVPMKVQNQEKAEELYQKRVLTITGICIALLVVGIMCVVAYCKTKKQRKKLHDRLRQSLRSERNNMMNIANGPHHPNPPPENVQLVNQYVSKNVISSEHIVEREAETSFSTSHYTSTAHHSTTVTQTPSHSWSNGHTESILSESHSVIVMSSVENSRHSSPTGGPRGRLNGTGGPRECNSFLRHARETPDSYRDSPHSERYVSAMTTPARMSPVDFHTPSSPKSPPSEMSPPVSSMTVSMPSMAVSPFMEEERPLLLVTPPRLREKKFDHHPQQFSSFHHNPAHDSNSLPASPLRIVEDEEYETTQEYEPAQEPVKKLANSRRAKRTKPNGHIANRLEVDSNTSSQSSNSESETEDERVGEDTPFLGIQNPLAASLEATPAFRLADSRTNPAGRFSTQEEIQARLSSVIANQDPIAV
# Neurogenic locus notch homolog protein 3 (Homo sapiens), sequence (Q9UM47 whole entry, looked up): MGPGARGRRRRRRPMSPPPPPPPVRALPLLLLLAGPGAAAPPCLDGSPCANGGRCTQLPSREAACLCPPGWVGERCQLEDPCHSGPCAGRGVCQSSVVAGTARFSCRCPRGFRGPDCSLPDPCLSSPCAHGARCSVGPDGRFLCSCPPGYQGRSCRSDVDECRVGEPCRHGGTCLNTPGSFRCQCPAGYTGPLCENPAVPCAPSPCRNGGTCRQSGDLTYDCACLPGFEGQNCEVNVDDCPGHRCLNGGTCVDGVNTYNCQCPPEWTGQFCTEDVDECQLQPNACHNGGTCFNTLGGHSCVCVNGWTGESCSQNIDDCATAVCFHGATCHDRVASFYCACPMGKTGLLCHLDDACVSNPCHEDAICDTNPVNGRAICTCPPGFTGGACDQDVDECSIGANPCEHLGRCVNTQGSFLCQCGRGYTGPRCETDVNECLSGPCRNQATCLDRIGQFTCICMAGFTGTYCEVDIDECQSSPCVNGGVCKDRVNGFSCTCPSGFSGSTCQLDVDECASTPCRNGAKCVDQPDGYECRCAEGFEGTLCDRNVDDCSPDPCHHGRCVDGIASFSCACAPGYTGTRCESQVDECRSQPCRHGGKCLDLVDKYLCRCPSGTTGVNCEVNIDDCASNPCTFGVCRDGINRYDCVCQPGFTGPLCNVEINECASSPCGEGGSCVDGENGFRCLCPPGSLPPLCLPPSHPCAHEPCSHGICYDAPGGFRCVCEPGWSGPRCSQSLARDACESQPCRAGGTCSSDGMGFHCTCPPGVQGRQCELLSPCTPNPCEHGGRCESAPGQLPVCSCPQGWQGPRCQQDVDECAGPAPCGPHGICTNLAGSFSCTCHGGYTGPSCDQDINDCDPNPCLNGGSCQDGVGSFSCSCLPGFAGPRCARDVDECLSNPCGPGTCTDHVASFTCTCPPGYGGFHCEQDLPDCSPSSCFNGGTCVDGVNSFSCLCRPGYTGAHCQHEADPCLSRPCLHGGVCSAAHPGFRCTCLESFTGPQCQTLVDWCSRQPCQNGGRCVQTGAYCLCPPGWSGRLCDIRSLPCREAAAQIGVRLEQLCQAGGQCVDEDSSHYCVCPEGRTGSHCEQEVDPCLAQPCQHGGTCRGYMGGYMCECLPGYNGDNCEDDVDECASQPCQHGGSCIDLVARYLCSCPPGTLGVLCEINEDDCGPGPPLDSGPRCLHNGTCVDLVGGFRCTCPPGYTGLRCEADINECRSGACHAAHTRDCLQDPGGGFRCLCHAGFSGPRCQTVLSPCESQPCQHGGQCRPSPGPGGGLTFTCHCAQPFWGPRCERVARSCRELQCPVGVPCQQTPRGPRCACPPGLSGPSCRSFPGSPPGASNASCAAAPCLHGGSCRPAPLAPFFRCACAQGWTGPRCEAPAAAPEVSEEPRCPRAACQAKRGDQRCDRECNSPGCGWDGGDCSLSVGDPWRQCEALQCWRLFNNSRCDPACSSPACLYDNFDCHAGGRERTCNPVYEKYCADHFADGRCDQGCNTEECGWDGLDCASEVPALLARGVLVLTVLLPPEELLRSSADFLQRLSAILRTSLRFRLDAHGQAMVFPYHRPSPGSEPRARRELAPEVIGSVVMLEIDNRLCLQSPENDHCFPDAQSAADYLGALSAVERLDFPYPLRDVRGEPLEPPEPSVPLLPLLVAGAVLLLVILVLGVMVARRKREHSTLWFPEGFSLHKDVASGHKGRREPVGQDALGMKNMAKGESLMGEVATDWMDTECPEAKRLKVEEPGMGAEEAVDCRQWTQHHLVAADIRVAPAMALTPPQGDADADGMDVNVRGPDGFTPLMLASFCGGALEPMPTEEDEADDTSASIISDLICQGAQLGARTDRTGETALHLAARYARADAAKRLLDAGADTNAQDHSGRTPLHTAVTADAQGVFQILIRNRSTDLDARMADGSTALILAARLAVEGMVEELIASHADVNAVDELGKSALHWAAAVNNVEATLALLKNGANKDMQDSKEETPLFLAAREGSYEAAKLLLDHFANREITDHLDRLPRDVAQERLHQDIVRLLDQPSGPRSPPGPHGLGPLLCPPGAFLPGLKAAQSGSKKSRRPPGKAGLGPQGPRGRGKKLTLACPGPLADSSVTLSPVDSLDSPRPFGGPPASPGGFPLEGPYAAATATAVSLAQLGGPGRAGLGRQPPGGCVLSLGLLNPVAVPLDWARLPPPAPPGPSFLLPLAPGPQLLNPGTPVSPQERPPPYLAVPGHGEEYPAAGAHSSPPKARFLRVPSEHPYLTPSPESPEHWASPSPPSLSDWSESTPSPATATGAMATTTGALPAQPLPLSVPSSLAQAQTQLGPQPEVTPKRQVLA
# Torsin-1A-interacting protein 2 (Homo sapiens), sequence (Q8NFQ8 whole entry, looked up): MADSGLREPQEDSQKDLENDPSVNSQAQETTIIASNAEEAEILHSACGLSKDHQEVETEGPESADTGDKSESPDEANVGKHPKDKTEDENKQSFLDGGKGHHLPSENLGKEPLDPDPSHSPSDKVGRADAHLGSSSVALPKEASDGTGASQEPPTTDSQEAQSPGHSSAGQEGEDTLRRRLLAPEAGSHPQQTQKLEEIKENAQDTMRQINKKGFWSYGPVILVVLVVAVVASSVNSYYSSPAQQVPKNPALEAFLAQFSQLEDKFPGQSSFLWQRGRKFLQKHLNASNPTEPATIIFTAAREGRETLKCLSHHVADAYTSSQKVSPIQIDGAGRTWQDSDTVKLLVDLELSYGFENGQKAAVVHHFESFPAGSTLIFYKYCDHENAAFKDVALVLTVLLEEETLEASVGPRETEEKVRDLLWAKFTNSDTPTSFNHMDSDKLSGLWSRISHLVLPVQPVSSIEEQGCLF
Compound,composite z-score [1],composite z-score [2],composite z-score [3],composite z-score [4],composite z-score [5],composite z-score [6],composite z-score [7],z-score [8],composite z-score [9],composite z-score [10],composite z-score [11],z-score [12],z-score [13],z-score [14],composite z-score [15],z-score [16],composite z-score [17],composite z-score [18],composite z-score [19],composite z-score [20]
COC(=O)C(CC#Cc1ccc2c(c1)[C@]1(C(=O)N2)[C@H](c2ccc(O)cc2)N2[C@H](c3ccccc3)[C@H](c3ccccc3)OC(=O)[C@H]2[C@@H]1C(=O)N1CCc2cc(OC)c(OC)cc2C1)C(=O)OC,-0.312,0.475,-0.0692,0.59,1.07,0.296,1.27,1.63 (inactive),0.652,-0.0755,1.54,1.39 (inactive),1.12 (inactive),0.735 (inactive),1.59,-0.829 (inactive),-0.109,0.958,1.05,0.232
COCCOC(=O)N1C(=O)[C@@]2(c3cc(C#CC4(O)CCCCCC4)ccc31)[C@H](c1ccc(OCCO)cc1)N1[C@H](c3ccccc3)[C@H](c3ccccc3)OC(=O)[C@H]1[C@@H]2C(N)=O,-0.392,0.96,0.014,1.05,0.96,1.32,1.14,0.11 (inactive),0.48,-0.0645,1.53,1.29 (inactive),0.926 (inactive),4.69 (inactive),1.67,0.257 (inactive),0.0494,1.52,1.06,-0.013
CN1C(=O)C2C=CC(C(O)c3ccc(-c4ccccc4)s3)N(Nc3ccccc3)C2C1=O (stereo not given),0.876,0.358,0.0754,0.454,1.67,1.43,1.09,0.0583 (inactive),1.15,0.245,0.932,-1.29 (inactive),0.447 (inactive),0.164 (inactive),2.91,-0.576 (inactive),0.182,-0.399,1.11,-0.0043
COCCOC(=O)N1C(=O)[C@@]2(c3ccccc31)[C@H](C(N)=O)[C@H]1C(=O)O[C@H](c3ccccc3)[C@H](c3ccccc3)N1[C@@H]2c1ccc(OCCO)cc1,-0.4,1.06,0.0445,0.257,0.995,1.59,1.21,0.341 (inactive),0.239,0.0854,1.54,2.25 (inactive),0.601 (inactive),4.25 (inactive),2.58,0.935 (inactive),-0.0862,1.61,1.14,-0.132
C=CC(CO)NC(=O)OCC1c2ccccc2-c2ccccc21 (stereo not given),-0.165,0.96,-0.178,0.282,0.342,0.147,0.256,-0.113 (inactive),0.0613,-0.217,-0.341,-1.2 (inactive),-0.0715 (inactive),-0.29 (inactive),-0.652,-0.77 (inactive),-0.145,0.497,0.493,-0.0192
C=C(COC)C(=O)CC[C@@H](OC(=O)c1cccnc1)c1cccc(OCCO)c1,0.0424,0.759,-0.0332,0.455,-0.0967,0.851,0.762,0.587 (inactive),0.532,-0.171,1.37,-0.686 (inactive),-1.14 (inactive),-0.632 (inactive),1.35,0.726 (inactive),0.0932,0.873,0.693,-0.0922
CCCCC=C[C@@H](NC(=O)c1ccc(C(F)(F)F)cc1)c1ccccc1,0.385,0.0374,-0.0583,-0.0239,-0.955,0.297,-0.444,1.02 (inactive),-0.392,0.449,-0.461,-0.27 (inactive),-8.36 (active),-1.79 (inactive),0.748,-1.07 (inactive),-0.0285,-0.905,-0.76,-0.566
Cc1ccc(S[C@]2(C(=O)NCCN3CCOCC3)CC(=O)N(C3CCCCC3)[C@@H]2c2ccc(CO)cc2I)cc1,-1.01,0.866,-0.0687,0.841,0.955,1.61,1.22,-2.05 (inactive),0.259,-0.279,1.53,-0.376 (inactive),0.174 (inactive),1.28 (inactive),3.23,-0.385 (inactive),-0.0512,0.824,1.07,-0.313
NCCCC[C@@H]1NC(=O)[C@H]2C[C@@H](C(=O)O)[C@@H](c3cccc(OCCO)c3)N2C1=O,1.34,1.57,0.097,0.856,1.61,2.05,1.4,0.805 (inactive),2.16,-0.0474,1.53,1.42 (inactive),-1.66 (inactive),-0.503 (inactive),3.33,-1.31 (inactive),0.781,1.85,1.02,0.703
COc1ccc(CCNC(=O)[C@@]2(Sc3ccc(C)cc3)CC(=O)N(C(C)C)[C@@H]2c2ccc(CO)cc2)cc1,1.09,0.53,-0.129,-0.0606,-1.35,0.871,0.401,-0.921 (inactive),-0.686,0.021,0.633,0.956 (inactive),0.0503 (inactive),0.088 (inactive),2.09,-0.015 (inactive),0.0507,-1.4,-1.15,-0.249

# Reference: PubChem BioAssay
